We go through eleven compounds from PubChem BioAssay (EPA / NIEHS).

Several values for one entry are separate records, joined by “and”; a condition that tells them apart may be missing. Identical values can stand only once. Inconclusive results are not listed. Activity calls are given as the source filed them. Rule for the calls: active = hit-call score of the fitted dose curve at least 0.9, where 1 is the maximum; inconclusive = response in the unintended direction; inactive = score below 0.9.

Chain of human Neuropeptide Receptor Y1 (NPY1), NPY1R (gene 4886) (P25929 whole entry, looked up): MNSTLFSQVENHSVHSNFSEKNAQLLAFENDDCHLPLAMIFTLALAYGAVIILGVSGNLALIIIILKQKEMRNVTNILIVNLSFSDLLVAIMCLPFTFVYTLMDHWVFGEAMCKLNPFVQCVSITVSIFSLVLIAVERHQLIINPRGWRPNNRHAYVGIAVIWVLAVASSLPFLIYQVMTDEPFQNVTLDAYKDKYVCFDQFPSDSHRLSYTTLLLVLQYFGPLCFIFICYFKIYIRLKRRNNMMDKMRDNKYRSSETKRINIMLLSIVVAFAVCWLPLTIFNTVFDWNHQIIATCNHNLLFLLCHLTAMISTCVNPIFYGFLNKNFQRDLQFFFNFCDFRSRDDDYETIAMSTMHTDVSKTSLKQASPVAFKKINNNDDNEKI
Chain of human Muscarinic, M4 Receptor, CHRM4 (gene 1132) (P08173 whole entry, looked up): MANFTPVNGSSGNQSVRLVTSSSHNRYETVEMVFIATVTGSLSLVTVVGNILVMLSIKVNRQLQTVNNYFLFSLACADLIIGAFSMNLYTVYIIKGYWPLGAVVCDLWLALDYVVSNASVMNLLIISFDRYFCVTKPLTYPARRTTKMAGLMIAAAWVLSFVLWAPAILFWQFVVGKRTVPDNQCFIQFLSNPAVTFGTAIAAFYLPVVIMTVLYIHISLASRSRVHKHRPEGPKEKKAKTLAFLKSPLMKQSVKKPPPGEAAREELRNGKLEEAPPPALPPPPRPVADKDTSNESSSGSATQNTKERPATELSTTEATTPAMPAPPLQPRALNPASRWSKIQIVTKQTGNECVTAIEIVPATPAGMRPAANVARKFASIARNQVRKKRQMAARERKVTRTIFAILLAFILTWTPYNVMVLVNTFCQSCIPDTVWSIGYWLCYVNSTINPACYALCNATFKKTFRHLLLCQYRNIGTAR
Chain of Muscarinic acetylcholine receptor M2 (Homo sapiens) (P08172 whole entry, looked up): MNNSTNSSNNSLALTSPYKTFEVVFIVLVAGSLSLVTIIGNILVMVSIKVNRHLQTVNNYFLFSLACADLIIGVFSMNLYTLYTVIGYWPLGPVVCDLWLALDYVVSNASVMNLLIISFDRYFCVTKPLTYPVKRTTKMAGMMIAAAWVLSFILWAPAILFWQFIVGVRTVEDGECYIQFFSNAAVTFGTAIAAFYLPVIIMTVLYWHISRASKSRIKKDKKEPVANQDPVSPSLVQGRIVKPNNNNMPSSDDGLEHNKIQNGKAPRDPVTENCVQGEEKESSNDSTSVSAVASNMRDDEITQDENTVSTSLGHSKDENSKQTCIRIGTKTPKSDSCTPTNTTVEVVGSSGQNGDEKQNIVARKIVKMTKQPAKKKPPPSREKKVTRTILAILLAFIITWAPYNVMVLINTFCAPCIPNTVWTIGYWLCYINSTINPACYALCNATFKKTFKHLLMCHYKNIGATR

In one assay the target is human Leukotriene B4 Receptor 1 (LTB4-BLT1), LTB4R (gene 1241) (UniProt Q15722). In words: NVS_GPCR_hLTB4_BLT1: NovaScreen (NVS) G Protein-Coupled Receptor Assay for human Leukotriene B4 Receptor 1 (LTB4-BLT1) (AID 2283271). In short, it runs like this: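 Radioligand displacement binding on receptor extracted from human neutrophils, cell-free, 1 h after dosing; filter-based scintillation counting. Primary screen in duplicate at 25 uM, actives retested in concentration-response up to 50 uM; loss of signal versus DMSO.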
Chain of human Leukotriene B4 Receptor 1 (LTB4-BLT1), LTB4R (gene 1241) (Q15722 whole entry, looked up): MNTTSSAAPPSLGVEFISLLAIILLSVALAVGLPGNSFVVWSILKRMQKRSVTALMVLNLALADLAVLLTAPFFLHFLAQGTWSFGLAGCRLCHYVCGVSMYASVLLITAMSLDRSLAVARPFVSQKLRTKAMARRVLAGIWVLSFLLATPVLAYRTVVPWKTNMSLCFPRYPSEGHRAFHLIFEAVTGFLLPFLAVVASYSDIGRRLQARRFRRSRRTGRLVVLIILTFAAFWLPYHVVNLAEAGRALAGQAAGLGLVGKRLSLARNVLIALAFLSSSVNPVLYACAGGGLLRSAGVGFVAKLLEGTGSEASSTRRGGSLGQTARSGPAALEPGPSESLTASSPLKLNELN
With `COc1ccc(C(c2ccc(OC)cc2)C(Cl)(Cl)Cl)cc1`, the outcome was inactive.
For `OC(c1ccc(Cl)cc1)(c1cncnc1)c1ccccc1Cl` (stereo not given), the call was inactive.
For `CO/C=C(/C(=O)OC)c1ccccc1Oc1cc(Oc2ccccc2C#N)ncn1`, the AC50 – broadly, the midpoint of the concentration-response curve, whichever way the signal moves – was 14.6 µM (active).
`CC1COC(Cn2cncn2)(c2ccc(Oc3ccc(Cl)cc3)cc2Cl)O1` (stereo not given): the outcome was inactive.

The next assay addresses Muscarinic acetylcholine receptor M2 (Homo sapiens) (UniProt P08172). In words: NVS_GPCR_hM2: NovaScreen (NVS) G Protein-Coupled Receptor Assay for human Muscarinic, M2 Receptor (AID 2283273). An outline of the steps: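 Radioligand displacement on human M2 receptor membranes from CHO cells, 1 h incubation, filtration with scintillation counting. Primary screen in duplicate at 25 uM; actives retested in concentration series; loss of signal fitted versus DMSO.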
`COc1ccc(C(c2ccc(OC)cc2)C(Cl)(Cl)Cl)cc1`: the call was inactive.
In the case of `COP(=S)(OC)Oc1nc(Cl)c(Cl)cc1Cl`, the outcome was inactive.
As to `CNC(=S)S`, the outcome was inactive.

Another assay concerns the target human Muscarinic, M4 Receptor, CHRM4 (gene 1132) (UniProt P08173). In words: NVS_GPCR_hM4: NovaScreen (NVS) G Protein-Coupled Receptor Assay for human Muscarinic, M4 Receptor (AID 2283274). In short, it runs like this:
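Cell-free radioligand displacement using CHO-derived human M4 receptor protein, 1 h after dosing; bound radioactivity by filtration and scintillation counting. Primary screen single 25 uM duplicate, actives followed in concentration series.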
In the case of `CCCC1COC(Cn2cncn2)(c2ccc(Cl)cc2Cl)O1` (stereo not given), the call was inactive.
On the same count and under the same terms, the entry for `COc1ccc(C(c2ccc(OC)cc2)C(Cl)(Cl)Cl)cc1` is “inactive”; for `COC(=O)C=C(C)OP(=O)(OC)OC` it is “inactive”; for `CN(C)C(=S)SSC(=S)N(C)C` it is “inactive”.

The next assay addresses human Neuropeptide Receptor Y1 (NPY1), NPY1R (gene 4886) (UniProt P25929). In words: NVS_GPCR_hNPY1: NovaScreen (NVS) G Protein-Coupled Receptor Assay for human Neuropeptide Receptor Y1 (NPY1) (AID 2283276). Here is the method: NVS_GPCR_hNPY1 is a biochemical, single-readout assay that uses extracted gene-proteins from SK-N-MC in a cell-free assay. Measurements were taken 1 hour after chemical dosing in a 96-well plate.NVS_GPCR_hNPY1 is one of one assay component(s) measured or calculated from the NVS_GPCR_hNPY1 assay. It is designed to make measurements of radioligand binding, a form of binding reporter, as detected with scintillation counting signals by Filter-based radiodetection technology.Data from the assay component NVS_GPCR_hNPY1 was analyzed into 1 assay endpoint. This assay endpoint, NVS_GPCR_hNPY1, was analyzed in the positive analysis fitting direction relative to DMSO as the negative control and baseline of activity. Using a type of binding reporter, loss-of-signal activity can be used to understand changes in the binding as they relate to the gene NPY1R. Furthermore, this assay endpoint can be referred to as a primary readout, because the performed assay has only produced 1 assay endpoint. To generalize the intended target to other relatable targets, this assay endpoint is annotated to the gpcr intended target family, where the subfamily is rhodopsin-like receptor.
Binding assays used specific radioligands (tritiated, iodinated) with non-radioactive competitive displacement ligands in agonist or antagonist protocols (as indicated) and various reference compounds and inhibitors to titrate specific binding to receptors and transporters. Most enzyme assays (CYPs, kinases, phosphatases, proteases, HDACs) used recombinant protein and specific substrates (fluorescence mostly, some colorimetric and radioactive) and inhibitors, followed by a biochemical separation of substrate and product. All assays for the biochemical HTS were initially run in duplicate at a single concentration (10 uM for CYP450 assays and 25 uM for all others). […] Each assay was run with positive and negative controls, and concurrent controls on every plate. The follow-up (secondary) screen tested active chemical-pairs in concentration series, as well as a few additional assays not tested in the primary screen, some selected negative inactives, and several cases re-run in the concentration series for confirmatory purposes.
For the compound `CS/C(C)=N/OC(=O)N(C)SN(C)C(=O)O/N=C(\C)SC`, the AC50 is 25 µM (active).
The same measure, in the same setting: with `CN(C)C(=S)SSC(=S)N(C)C` the figure was 14.7 µM (active).
As to `CNC(=S)S`, the compound was called inactive.
For the compound `CCCCNC(=O)OCC#CI`, the AC50 was 15.9 µM (active) and 14.4 µM (active).
